# Legend:
# Settings in all cases: concentration: 1 μM, replicates: in singlicate; n = 1
# DLK = test system: T1, DLK
# T1 construct: gene MAP3K12
# DMPK2 = test system: T2, DMPK2
# T2 construct: gene CDC42BPG
# DMPK = test system: DMPK
# DRAK1 = test system: T3, DRAK1
# T3 construct: gene STK17A
# DRAK2 = test system: T4, DRAK2
# T4 construct: gene STK17B
# DYRK1A = test system: DYRK1A
# DYRK1B = test system: DYRK1B
# DYRK2 = test system: DYRK2
# EGFR = test system: EGFR
# EIF2AK1 = test system: EIF2AK1
# EPHA1 = test system: EPHA1
# EPHA2 = test system: EPHA2
# EPHA3 = test system: EPHA3
# EPHA4 = test system: EPHA4
# EPHA5 = test system: EPHA5
# EPHA6 = test system: EPHA6
# EPHA7 = test system: EPHA7
# EPHA8 = test system: EPHA8
# EPHB1 = test system: EPHB1
# EPHB2 = test system: EPHB2
# 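Also: KINOMEscan kinase panel screen.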
SMILES,%Inh (DLK),%Inh (DMPK2),%Inh (DMPK),%Inh (DRAK1),%Inh (DRAK2),%Inh (DYRK1A),%Inh (DYRK1B),%Inh (DYRK2),%Inh (EGFR),%Inh (EIF2AK1),%Inh (EPHA1),%Inh (EPHA2),%Inh (EPHA3),%Inh (EPHA4),%Inh (EPHA5),%Inh (EPHA6),%Inh (EPHA7),%Inh (EPHA8),%Inh (EPHB1),%Inh (EPHB2)
O=C(Nc1n[nH]c2nc(-c3ccccc3)c(Cl)cc12)C1CC1 [SB-734909],22%,11%,0%,0%,0%,10%,3%,8%,14%,18%,19%,24%,17%,8%,0%,13%,17%,21%,0%,0%
CN(C)c1cc(-c2ccc3c(N)n[nH]c3c2)nc(N)n1 [GSK2219329],7%,5%,0%,36%,0%,9%,5%,67%,43%,0%,15%,0%,4%,8%,0%,0%,0%,3%,14%,0%
Cn1c(=O)c(F)c(Nc2ccc(I)cc2F)c2c(=O)n(OC[C@H](O)CO)cnc21,0%,20%,17%,0%,10%,0%,0%,0%,3%,0%,36%,15%,0%,16%,5%,12%,14%,19%,20%,34%
COc1cccc(-n2cnc3c(N)ncnc32)c1 [SKF-97416],17%,7%,11%,37%,0%,12%,2%,39%,18%,35%,9%,0%,4%,4%,3%,0%,0%,0%,0%,19%
COc1cc(Nc2nccc(N3CCC(NC(=O)C4COc5ccccc5O4)C3)n2)cc(OC)c1OC (stereo not drawn) [GSK1379761],60%,0%,0%,0%,0%,0%,5%,19%,43%,0%,1%,17%,1%,2%,0%,0%,0%,5%,6%,8%
C[C@@H]1CC[C@H](C(=O)NC2CCCCC2)CN1c1cc(-c2ccc3c(N)n[nH]c3c2)nc(N)n1 [GSK2291363],31%,23%,0%,20%,0%,23%,6%,20%,45%,0%,6%,23%,18%,12%,11%,10%,8%,22%,26%,8%
COc1cccc(C2=C(Nc3cccc(C(=O)O)c3)C(=O)NC2=O)c1 [SB-390770],0%,4%,0%,0%,0%,14%,0%,0%,12%,0%,9%,23%,0%,10%,0%,11%,0%,0%,8%,9%
Cc1ccc(-c2ccc3c(ccc4sc5c(c43)NC[C@@H](C)N=C5N(C)C)n2)cn1,0%,0%,0%,0%,0%,0%,0%,0%,23%,7%,0%,0%,0%,0%,0%,0%,0%,0%,0%,0%
Fc1cccc(CSc2nnc(-c3ccc4c(c3)CCO4)o2)c1,0%,9%,0%,27%,18%,62%,37%,7%,17%,26%,0%,0%,13%,0%,7%,0%,10%,11%,9%,23%
COc1cc(Nc2ccnc3ccc(C(F)(F)F)cc23)cc(OC)c1OC [GW577382],32%,4%,0%,0%,0%,4%,16%,0%,27%,2%,61%,35%,27%,14%,2%,0%,10%,75%,10%,26%
O=C(Nc1ccc2c(c1)OCO2)NC1CCN(c2ccnc(NCc3ccc(F)cc3)n2)CC1 [GSK1379859],22%,16%,0%,6%,0%,7%,14%,5%,44%,10%,8%,0%,0%,13%,0%,8%,1%,0%,0%,37%
Nc1ncnc2c1ncn2-c1cccc(F)c1 [SKF-97560],19%,14%,0%,20%,0%,25%,13%,13%,9%,28%,11%,9%,0%,4%,0%,0%,10%,10%,17%,4%
Cc1nnc(-c2ccc(C)c(-c3ccc(C(=O)O)cc3)c2)o1 [GW608005],21%,0%,0%,0%,1%,20%,0%,8%,22%,0%,0%,0%,0%,18%,0%,9%,0%,0%,8%,0%
CCCC(=O)Nc1n[nH]c2ncc(-c3cccc4ccccc34)cc12 [SB-642057],0%,4%,0%,0%,0%,30%,0%,4%,20%,13%,0%,0%,0%,2%,0%,0%,4%,1%,15%,19%
CN1C(=O)C(Nc2ccccc2)=C(c2ccccc2)C1=O [SB-300079],1%,0%,0%,0%,0%,0%,17%,10%,16%,0%,0%,0%,0%,0%,4%,0%,0%,0%,17%,0%
O=C(Nc1n[nH]c2cc(-c3ccccc3F)ccc12)C1CC1 [SB-733371],0%,0%,0%,0%,0%,4%,0%,3%,0%,0%,22%,0%,19%,0%,0%,5%,0%,22%,4%,0%
Nc1nc(-c2ccccc2F)c(-c2ccnc3ccccc23)s1 [GW560459],36%,3%,0%,0%,3%,9%,4%,0%,36%,0%,0%,0%,0%,0%,0%,0%,0%,0%,34%,0%
CCC(=O)c1c(-c2ccccc2)c2cc(Cl)ccc2c(=O)n1Cc1cc(S(C)(=O)=O)n(CC(N)=O)n1,0%,0%,0%,0%,0%,0%,0%,0%,0%,0%,0%,15%,0%,0%,0%,0%,0%,0%,0%,0%
COc1ccc(CNC(=O)NC2CCN(c3ccnc(Nc4ccc(F)cc4)n3)C2)cc1 (stereo not drawn) [GSK1379706],42%,16%,0%,6%,0%,0%,0%,0%,20%,0%,0%,7%,17%,8%,0%,0%,1%,16%,16%,30%
COc1ccc(Nc2nccc(N3CCC(NS(=O)(=O)c4ccc(NC(C)=O)cc4)C3)n2)cc1 (stereo not drawn) [GSK1379729],23%,8%,0%,0%,4%,8%,3%,3%,36%,0%,23%,21%,0%,36%,7%,31%,17%,7%,19%,1%
COc1cc2ncn(-c3cc(OCc4ccncc4Br)c(C(N)=O)s3)c2cc1OC [GW854278],12%,0%,3%,4%,5%,3%,8%,30%,27%,0%,25%,10%,21%,0%,0%,0%,0%,5%,0%,9%

# Source: paper PMC5540273 (PLoS ONE, 2017)
